In the supplement of paper PMC3616981:

Compound: CC(C)c1cccc(C(C)C)c1N1C(=O)c2ccc(O)cc2C1=O
Test: reporter fold induction vs vehicle; higher = higher reporter activity
Outline: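 Values give reporter activity as fold induction compared with vehicle, averaged across replicates where available. The multiplexed cellular reporter system carried 48 cis and 25 trans constructs, and ToxCast Phase II chemicals were run at 8 concentrations from 0.091 to 200 µM.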

| Target | reporter fold induction (0.091 µM) | reporter fold induction (0.274 µM) | reporter fold induction (0.823 µM) | reporter fold induction (2.469 µM) | reporter fold induction (7.407 µM) | reporter fold induction (22.22 µM) | reporter fold induction (66.67 µM) | reporter fold induction (200 µM) |
| --- | --- | --- | --- | --- | --- | --- | --- | --- |
| FXR_TRANS | 1.17 | 1.15 | 1.19 | 1.17 | 1.09 | 1.46 | 1.82 | 1.92 |
| RXRb_TRANS | 1.04 | 1.11 | 1.24 | 1.01 | 1.17 | 1.19 | 1.07 | 0.915 |
| HIF1a_CIS | 1.04 | 1.07 | 1.03 | 1.03 | 1.07 | 1.22 | 0.927 | 1.08 |
| TA_CIS | 1.06 | 1 | 1.04 | 0.923 | 0.983 | 1.08 | 1.39 | 1.22 |
| TAL_CIS | 1.06 | 0.981 | 1.01 | 0.98 | 1.11 | 1.09 | 1 | 1.28 |
| GATA_CIS | 1 | 0.993 | 0.983 | 1.05 | 0.98 | 0.902 | 1.07 | 0.842 |
| PXRE_CIS | 1.22 | 1.56 | 0.755 | 0.738 | 6.98 | 6.26 | 2.42 | 0.398 |
| Oct_MLP_CIS | 1.09 | 1.03 | 1.03 | 1.01 | 1.08 | 1.1 | 1.77 | 3.68 |
| LXRa_TRANS | 0.858 | 0.611 | 1 | 0.742 | 0.814 | 0.638 | 0.979 | 0.718 |
| CRE_CIS | 1.08 | 1.03 | 1.01 | 0.951 | 1.11 | 1.17 | 2.03 | 3.21 |
| Sox_CIS | 0.965 | 1.03 | 1.03 | 1.04 | 0.984 | 1.19 | 1.19 | 2.17 |
| MRE_CIS | 1.05 | 0.983 | 1 | 0.924 | 1.22 | 1.2 | 1.8 | 3.72 |
| TGFb_CIS | 1.08 | 0.916 | 0.91 | 0.906 | 0.939 | 1.03 | 1.23 | 0.915 |
| NFI_CIS | 1.01 | 0.966 | 1.05 | 0.998 | 1.02 | 0.921 | 1.41 | 1.66 |
| E2F_CIS | 1.02 | 0.922 | 0.954 | 1.04 | 0.971 | 0.968 | 0.945 | 1.23 |
| RARb_TRANS | 0.778 | 0.835 | 0.897 | 0.861 | 1.51 | 1.95 | 1.29 | 0.429 |
| M_06_TRANS | 0.964 | 1.01 | 0.995 | 1.01 | 1.01 | 1 | 0.996 | 0.992 |
| Pax6_CIS | 1 | 1.01 | 1.02 | 1.1 | 0.964 | 1.1 | 1.49 | 2.44 |
| GRE_CIS | 0.966 | 0.951 | 1.06 | 1.05 | 0.999 | 0.996 | 1.01 | 0.888 |
| GAL4_TRANS | 1.03 | 0.907 | 0.951 | 0.908 | 0.842 | 0.905 | 0.61 | 0.53 |
| SREBP_CIS | 1.04 | 0.954 | 1.01 | 0.996 | 1.05 | 0.976 | 1.16 | 1.49 |
| RORE_CIS | 1.04 | 1.06 | 1.06 | 0.974 | 1.08 | 1.15 | 1.84 | 1.72 |
| EGR_CIS | 1.05 | 0.979 | 0.95 | 0.927 | 1.1 | 1.2 | 1.64 | 2.7 |
| RARa_TRANS | 1.04 | 0.782 | 1.21 | 1.2 | 1.48 | 2.4 | 2.07 | 0.506 |
